High-throughput results from PubChem BioAssay.
Shn3 3UTR inh: Schnurri-3 reporter inhibition in Clone20 osteoblasts; hit rate 0.52% among 360,000; inhibition, % at 12.5 µM; Clone20 osteoblast Shn3 3'UTR firefly luciferase, 24 h;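 active means mean inhibition of at least 75% with every replicate also reaching 75%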
KKLEB cytotox: counter-screen for CF NF-kB inhibitors: cytotoxicity; KKLEB CF airway cells viability, ATPlite luminescence, overnight; active compounds read low; cells stimulated with P. aeruginosa culture filtrate; activity change (cytotoxicity), % at 5 µM; hit rate 0.36% among 360,000; AID 602141;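 active means corrected activity change at or below -50% at 5 µM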
Peg3 promoter: reduces Peg3 promoter-driven luciferase expression in HeLa. hit rate 1.7% among 360,000. inhibition, % at 20 µM. HeLa PEG-Prom luciferase reporter, luminescence, overnight. AID 588405;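 active means inhibition of at least 50% at 20 µM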
EBV LMP1 NFkB: Epstein-Barr LMP1 NF-kappaB reporter inhibition; LMP1-induced NF-kappaB luciferase reporter cells, luminescence; inhibition, % at 12.5 µM; hit rate 0.69% among 350,000; in the data active means inhibition above about 41%
CF NFkB inh: inhibitors of cystic fibrosis induced NF-kB | KKLEB NF-kB-GFP reporter, PAF-induced, GFP fluorescence overnight | inhibition, % at 5 µM | hit rate 0.86% among 360,000 | AID 588850;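 active means at least 50% inhibition at 5 µM, scaled per plate between neutral and stimulator controls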;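 further: PAF is a Pseudomonas aeruginosa culture filtrate used as stimulus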
HIF-2a inh: HIF-2a inhibition; 786-0 RCC cells HIF-2a reporter, luciferase luminescence, overnight; inhibition, % at 18.8 µM; hit rate 0.72% among 360,000;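 active means inhibition of the luminescence signal of 40% or more relative to plate controls, in a single-dose primary screen at 18.75 µM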
Numbers stand for hits; - = inactive; . = not tested or not shown. Sampled rows, rich in hits. Any-hit rate of the full collection: about 2.9%.

SMILES	Shn3 3UTR inh	KKLEB cytotox	Peg3 promoter	EBV LMP1 NFkB	CF NFkB inh	HIF-2a inh
Cc1cccc(N2CCN(S(=O)(=O)c3ccc4c(c3)CCN4C(=O)CCC(=O)O)CC2)c1C	-	-	-	-	-	-
COc1ccc(NC(=O)NCCN2CCc3ccccc3C2)cc1	-	-	-	82	-	-
CCc1nnc2n1N=C(c1ccc(-c3cc(Cl)ccc3Cl)o1)CS2	-	-	63	-	-	-
O=C(/C=C/c1cccc([N+](=O)[O-])c1)Nc1ccc(NC(=O)c2cccs2)cc1	-	-	-	-	-	-
O=C(Cc1ccc(Cl)cc1Cl)Nc1ccncc1Cl	87.7	-	-	-	-	-
Cc1cccnc1C(NC(=O)C1CCN(CCOc2ccc(Cl)cc2Cl)CC1)c1ccc(Cl)cc1 (centres undefined)	-	-	76.9	.	-	-
Cc1cc(C)c(NC(=O)CSc2ccc(-c3cccnc3)nn2)c(C)c1	-	-	-	-	-	-
Cc1cccc(N2CCN(C(=O)c3ccc(CS(=O)(=O)c4ccccc4C)o3)CC2C)c1 (centres undefined)	-	-	52	-	53	-
COCc1c(C(=O)N(C)Cc2ccccc2N2CCCC2)oc2ccccc12	-	-	-	-	-	-
CCOc1ccc(C(=O)NNC(=O)c2cc(S(=O)(=O)N3CCOCC3)ccc2Cl)cc1	-	-	-	-	-	-
Cc1cccc(N=N/C(=C\O)C(=O)c2cccs2)c1	-	-	-	-	-	-
O=C(/C=C/Nc1ccccc1F)c1cccs1	-	-	-	-	-	-
CCC(=O)NC(=S)Nc1ccccc1C(F)(F)F	-	-	-	72.9	-	-
COc1ccccc1C(=O)NCCC(=O)N1CCN(c2ccccc2O)CC1	-	-	-	-	-	-
CN(C)CCCN(C(=O)CCc1ccccc1)c1nc2ccc(Cl)cc2s1	-	-	108	-	-	-
COc1ccc(C)cc1Nc1nc(N)c2cc(OC)c(OC)cc2n1	-	-	84	-	-	-
O=C(Oc1ccccc1)N(c1ccccc1)c1ccccc1	.	-	-	.	-	-
CN(C)CCCN(C(=O)c1ccc(S(=O)(=O)N2CCc3ccccc32)cc1)c1nc2c(Cl)cccc2s1	-	-	-	-	-	-
CCOC(=O)c1ccc(NC2=CC(=O)C(=O)c3ccccc32)cc1	-	-72	116	-	89	-
Cc1cc(C)c2cccc(N)c2n1	-	-	-	-	-	-
COc1ccc(C(CNC(=O)Cc2cc(OC)c(OC)c(OC)c2)N2CCCC2)cc1 (centres undefined)	-	-	-	-	-	-
O=C(C=C1SCCS1)/C=C/c1ccco1	-	-	-	86	-	-
COC(=O)c1c(-c2cccc3ccccc23)csc1NC(=O)Cc1ccc(OC)c(OC)c1	87	-	-	-	-	-
C=CCN(C(C(=O)OC)C(C)C)S(=O)(=O)CCNCc1ccccc1 (centres undefined)	-	-	-	-	-	-
O=C(CN1C(=O)C(c2ccccc2)Oc2cccnc21)NCc1ccccc1F (centres undefined)	-	-	-	57	-	-
SMILES	Shn3 3UTR inh	KKLEB cytotox	Peg3 promoter	EBV LMP1 NFkB	CF NFkB inh	HIF-2a inh
CN(C)c1ccc(C=NNC(=O)c2cccc3ccccc23)c(Cl)c1	-	-	-	73.6	-	-
Cc1ccc(/C=N\NC(=O)C2CC(=O)N(c3ccccc3)C2)o1 (centres undefined)	-	-	-	-	-	-
CN1CCN(C(=O)C2=C[C@@H](C(C)(C)C)C[C@@H](OCc3ccc(CO)cc3)O2)CC1	-	-	-	55.4	-	-
CCCCOC(=O)c1[nH]c2c(c1C)C(=O)CC(c1cc(OC)c(OC)c(OC)c1)C2 (centres undefined)	82	-	-	-	-	-
c1ccc(CCNCCCOc2cccc3ccccc23)cc1	-	-	50	-	-	-
COc1cccc(N=Nc2ccc3cccnc3c2O)c1	90	-	-	-	-	-
Nc1c(Br)cc2c(c1Br)C(O)c1ccccc1-2 (centres undefined)	94	-	-	-	-	-
Cc1ccc(NC(=O)CSc2ccccc2)cc1S(=O)(=O)N1CCCCC1	-	-	-	-	-	-
COc1cc(C(CCN2CCCC(C)C2)c2c(OC)cc(OC)c3c(-c4ccccc4)cc(=O)oc23)cc(OC)c1OC (centres undefined)	-	-	86.8	-	-	-
Cc1c(CCOC(=O)CC23CC4CC(CC(C)(C4)C2)C3)sc[n+]1CC(=O)c1ccccc1	-	-	84	-	-	-
COc1ccc(NC(=O)COC(=O)CN2C(=O)C3CCCCC3C2=O)cc1OC (centres undefined)	-	-	-	-	-	-
O=c1[nH]c(-c2ccccn2)nc2sc(-c3ccccc3)cc12	-	-	95.6	-	-	-
c1ccc(-c2cc(NCCN3CCCCC3)c3ccccc3n2)cc1	-	-	101	-	-	-
COc1ccc(N=C2C(=S)N(c3ccc(OC)cc3)C(=NS(=O)(=O)c3ccccc3)N2c2ccccc2)cc1	-	-	-	-	-	-
O=C1c2ccccc2C(=O)C1c1ccnc2ccccc12	-	-70	83	-	-	-
COc1ccc(NC(=O)Nc2ccc3c(c2)C(=O)N([C@H](C)CO)C[C@H](C)[C@@H](CN(C)Cc2ccc(Cl)c(Cl)c2)OCCCC[C@@H](C)O3)cc1	-	-	86	-	-	-
CCCCn1c2nc3ccccc3nc2c2c(=O)n(C(C)CC)cnc21 (centres undefined)	-	-	-	-	-	-
O=C(NC1CC1)c1cc(-c2ccc(Br)cc2)nc2ccccc12	-	-	-	42.4	-	-
COc1ccc(N=C(NN)c2ccc3ccccc3n2)cc1	-	-	-	-	-	56
Cc1ccc(NC(=O)/C=N/OCC(=O)NCc2ccccc2Cl)cc1	-	-	-	48	-	-
COc1cccc2sc(N(CCCN(C)C)C(=O)c3ccc(S(=O)(=O)N4CCCc5ccccc54)cc3)nc12	-	-	54	-	-	-
c1ccc2c(c1)C1=NCCN1c1ccccc1-2	-	-	104	-	-	-
O=C(CCCOc1ccc(Cl)cc1Cl)N/N=C/c1ccccc1O	-	-	52	-	-	-
N#C/C(=C/c1ccc(-c2ccc([N+](=O)[O-])cc2)o1)c1nnc(N2CCOCC2)n1-c1ccccc1	-	-	67	-	-	-
CN(CC(=O)Nc1ccccc1Cl)C(=O)c1cccc(S(=O)(=O)N2CCN(c3ccc(F)cc3)CC2)c1	88	-	-	-	-	-
COc1cc(OC)c(NC2=CC(=O)C(=O)c3ccccc32)cc1Cl	-	-	-	-	85	-
C=C1CCC(O)C2(C)CCC3C(C)C(=O)OC3C12O (centres undefined)	-	-	-	-	-	-
COc1cccc(Cn2c3ccc(NC(=O)CCc4ccc(F)cc4)cc3c(=O)n2C)c1	-	-	-	.	-	-
Cc1ccc(S(=O)(=O)n2ccc3c(OCCOCCSCC(NC(=O)OC(C)(C)C)C(=O)O)cccc32)cc1 (centres undefined)	-	-	-	-	-	-
